The source of these data is PubChem BioAssay AID2315 (National Center for Advancing Translational Sciences (NCATS), 2010).

In general, inhibition refers to the relative decrease from the control value, in per cent.

Hit rate of the full screen: of about 290,000 compounds, about 27,000 (9.3%) were called active. Many of the other results were omitted from the sample, so actives are more common in it than they were. Values without a mark were called inactive. Cut-off read from the data, not from the text of the source: active = inhibition mostly above about 28% (no sharp cut-off); inactive = mostly below about 43%. Where a SMILES comes first, the peptide text is derived from it. The star is where a group is joined. OPac = O=C(CO*)c1ccccc1; Bz = O=C(c1ccccc1)*

The experiment can be described thus: A qHTS for Small Molecule Inhibitors of Shiga Toxin. Note: 0% is about no effect. Conditions: Vero cells, Shiga toxin protein synthesis inhibition reporter; at 38.7 µM, active compounds read high.
Turning to `COc1ccccc1N1CCN(C(=O)c2cc(=O)c3cc(C)cc(C)c3o2)CC1`, the inhibition was 3.39%.

In the case of `CO/N=C/CC(=O)c1ccc(OC)cc1`, the inhibition is 91.1% (active). The same measure for `O=C1C[C@@H](c2ccc3ccccc3c2)N1S(=O)(=O)c1ccccc1[N+](=O)[O-]`: -7.61%. To `Cc1ccc2nc(NC(=O)C3CCN(S(=O)(=O)c4ccc5c(c4)oc(=O)n5C)CC3)sc2c1` belongs -20.5%; to `C/C(=C\C(=O)c1cccnc1)Nc1ccc(C)c(C)c1`, 43.6%; to `CCN1CCN(c2ccc(S(=O)(=O)N3CCCCC3)cc2NC(=O)Cc2c(Cl)cccc2Cl)CC1`, 42.5% (active).

`COc1ccccc1N1CCN(C(=O)c2c(-c3c(Cl)cccc3Cl)noc2C)CC1`: the inhibition was -7.02%. The same measure for `C/C(=N/OC(=O)c1cccc(C(F)(F)F)c1)c1cnccn1`: -18.2%; for `CC1(C)CCSC(/C=C/c2ccccc2)=N1`: 52.2% (active). With `COc1ccc(-c2nn(-c3ccccc3)cc2/C=C\C(=O)Nc2ccc(C(=O)O)cc2)cc1`, the inhibition was -20.1%. As to `CCCc1cc(=O)oc2c(C)c(OCC(=O)NCc3ccccn3)ccc12`, the inhibition is -5.37%. The same measure for `Cc1nc(-c2ccc(Cl)cc2)sc1C(=O)CBr`: 52.5% (active). To `O=C(COC(=O)/C(=C/c1cccs1)c1cccs1)NCc1ccccc1Cl` belongs 13.7%. `COc1cccc(C2CC(c3ccccc3)=NN2S(=O)(=O)c2ccccc2)c1OC` (configuration not stated): the inhibition is -3.39%.

Turning to `C=CCOc1ccc(C(=O)Nc2ccccc2C(=O)N2CCCC2)cc1`, the inhibition was 13.9%. To `Cc1ccc(/C([O-])=C(/C(=S)NCc2ccco2)[n+]2ccccc2)cc1[N+](=O)[O-]` belongs -8.48%; to `Cc1cccc(C)c1NC(=O)COC(=O)c1ccccc1O`, -4.8%; to `CCn1nc(C)c(/C=N/NC(=O)Cc2ccc(Cl)cc2)c1C`, 81.2% (active). To `COc1ccc(OCC(=O)NCCS(=O)(=O)N2CCN(c3ccc(F)cc3)CC2)cc1` belongs -4.29%; to `CCCC(=O)Nc1ccc(Cl)c(NC(=O)c2ccc(Br)o2)c1`, -13.8%.

Consider `C=Cn1cc[n+](CC(=O)c2ccc(OC)c(OC)c2)c1`, for which the inhibition was -7.58%. To `Cc1cccc(S(=O)(=O)N2CN(CC3CCCO3)c3nc4ccccc4nc32)c1` (configuration not stated) belongs -6.17%. In the case of `COc1ccc(C2CC(c3ccccc3)=NN2C(=O)COC(=O)COc2ccccc2)cc1` (configuration not stated), the inhibition was 30.8%.

Consider `Cc1cccc(/C=N/NC(=O)CNc2cccc3ccccc23)n1`, for which the inhibition was 70.6% (active). The same measure for `Cc1cccc(N2CCN(C(=O)COCc3cc(-c4ccc5c(c4)OCO5)on3)CC2)c1C`: -8.35%. For `CCn1c(SCC(=O)Nc2ccc(S(=O)(=O)Nc3onc(C)c3C)cc2)nnc1-c1ccccc1`, the inhibition is -13.6%. The same measure for `CCOC(=O)CSc1nc2ccc(C)cc2n2cnnc12`: 9.64%; for `Cc1ccc(-n2nc3c(c2NC(=O)c2ccc4c(c2)OCO4)CSC3)c(C)c1`: 1.3%; for `CC(C)n1c(NCc2c[nH]c3ccccc23)nc2ccccc21`: 8.94%.

As for `CCOC(=O)[C@@H]1[C@H]2COc3cc(OC)ccc3[C@H]2N2C(=O)N(c3ccc(F)cc3)C(=O)[C@]12C`, the inhibition was -4.71%.

Regarding `c1ccc2c(CSCc3nc4ccccc4[nH]3)cccc2c1`, the inhibition is 42.3%. With `CCS(=O)(=O)c1ccc2oc(SCC(=O)N3c4ccccc4CC3C)nc2c1` (configuration not stated), the inhibition is -14.6%. The same measure for `Cc1nc2ccccc2nc1N/N=C/c1ccc(O)cc1O`: 55.6% (active). The same measure for `O=C(NCCN1CCN(C(=O)c2cccc([N+](=O)[O-])c2)CC1)C(=O)NCc1ccc(Cl)cc1`: -5.68%; for `CCCCSc1nnc(-c2ccc(NC(=O)CC)cc2)n1C`: -10.7%; for `O=S(=O)(c1ccc(F)cc1)N1CCN=C1SCc1cccc(F)c1`: -6%.

For the compound `COc1cccc(NC(=O)CCNS(=O)(=O)c2ccc3c(c2)oc(=O)n3C)c1`, the inhibition was 14.5%. The same measure for `CCN(C(=O)CSc1nnc2ccccn12)C1CCS(=O)(=O)C1` (configuration not stated): -8.56%; for `Cc1ccc(S(=O)(=O)NCCC(=O)Nc2ccc(C)c(Cl)c2)cc1C`: -2.35%; for `COc1cccc2sc(Nc3nc(C)c(C(C)=O)s3)nc12`: 29.8%. The same measure for `Cc1noc(NS(=O)(=O)c2ccc(NC(=O)C34CCC(CC3)C4)cc2)c1C`: 0.59%. To `CN(C)c1nc(Nc2ccc(Cl)c(Cl)c2)nc(N(C)C)n1` belongs -11.2%; to `O=C(NCCCN1CCOCC1)c1cc(-c2ccccc2F)no1`, 54.8% (active); to `CCC(C(=O)Nc1ccc2c(c1)OCCO2)c1ccccc1` (configuration not stated), 34.4%.

Regarding `COc1cccc(C(=O)NC(=O)Nc2nc(C)cc(C(F)(F)F)n2)c1`, the inhibition was 4.77%. The same measure for `Cc1cccc(NC(=O)CSc2nnc(-c3ccco3)o2)c1`: -23.3%; for `CCOC(=O)[C@H]1[C@H]2COc3cc(OC)ccc3[C@@H]2N2C(=O)N(c3ccc(Br)cc3)C(=O)[C@@]12C`: -9.26%. The same measure for `O=C(/C=C/c1ccc([N+](=O)[O-])cc1)NCCSCc1ccco1`: -2.44%; for `CC(=O)Nc1ccc(NC(=O)[C@@H](NC(=O)c2cccc(C)c2)C(C)C)cc1`: -2.98%. The same measure for `O=C(N/C(=C/c1ccc(Cl)cc1)C(=O)N1CCCCC1)c1ccco1`: 5.11%; for `O=C(O)c1ccc2c(=O)n3c(nc2c1)/C(=C/c1ccc(OC(F)F)cc1OC(F)F)CC3`: 1.37%; for `O=C(CN1CCN(c2ccccn2)CC1)NCc1cccs1`: -22.2%.

Consider `CC(C)(C)c1cc(C(=O)NCc2cccnc2)ccn1`, for which the inhibition was -3.32%. For the compound `Cc1ccc(/C(N)=N/OC(=O)COc2ccc(Cl)c(C)c2)cc1`, the inhibition was 21.4%. The same measure for `O=C(OCc1nc2ccccc2[nH]1)C1CCCCC1`: 29.7% (active).

Consider `COc1cccc(C(=O)NNC(=O)c2ccccc2Br)c1`, for which the inhibition was -5.95%. To `C/C(=N\NC(=O)c1cccc(N2CCCC2=O)c1)c1ccc(N)cc1` belongs 38.9%; to `CC1=C(C(=O)Nc2ccccc2)S(=O)(=O)CCO1`, 31.9%. The same measure for `O=C(COC(=O)C1CCCCC1)Nc1ccc([N+](=O)[O-])cc1`: 30.9%; for `CCOC(=O)/C(C#N)=C/c1ccc(N2CCCCC2)cc1`: 111% (active); for `CCOC(=O)c1c(NC(=O)C2CCN(S(=O)(=O)c3ccc(Cl)cc3)CC2)sc2c1CCCC2`: 45.1% (active).

Regarding `O=C(NC(=S)N1CCCCC1c1cccnc1)c1ccccc1` (configuration not stated), the inhibition is 3.14%. To `COCCOC(=O)C1=C(C)NC(=O)NC1c1cc2c(cc1Br)OCO2` (configuration not stated) belongs 13.8%; to `Fc1cccc(Cl)c1CSc1ccc(-c2ccco2)nn1`, 89% (active). Regarding `COc1ccc(CCNC(=O)c2ccccc2OCc2ccccc2)cc1`, the inhibition was 14.7%.

With `CCOc1ccccc1OCCCNCc1ccccc1`, the inhibition was 8.72%. To `COc1ccccc1NC(=O)c1ccc(N2CC3CC(C2)c2cccc(=O)n2C3)c(NC(=O)c2cccnc2)c1` (configuration not stated) belongs 7.14%; to `CC(O)c1cccc(NC(=O)Cc2cccc3ccccc23)c1` (configuration not stated), 0.246%. For `O=C(CSC(=S)N1CCOCC1)c1ccccc1`, the inhibition was 67.5% (active). To `Cc1cc(C)cc(N(CCC#N)C(=O)CN2C(=O)NC3(CCCC3)C2=O)c1` belongs 23%.

As to `CC(=O)N1CCN(CC(c2ccccc2)c2ccccc2)CC1`, the inhibition was -3.73%. To `O=C(NC(=S)Nc1ccccc1N1CCCCC1)c1ccc(F)cc1` belongs -27.2%. As for `Cn1cc(S(=O)(=O)Nc2ccc(Cl)cc2Cl)c(=O)n(C)c1=O`, the inhibition was -4.85%. The same measure for `COc1cccc(OC)c1OCCN1CCN(C(=O)c2ccco2)CC1`: -15.7%; for `CCOc1ccc(C)cc1S(=O)(=O)NC1CCCCCC1`: -4.32%; for `CCCn1c2ccccc2c2cnn(CC(=O)NCCCN3CCCCC3CC)c(=O)c21` (configuration not stated): -4.97%.

As for `O=C(c1cc(-c2ccc(O)cc2)on1)N1CCCc2ccccc21`, the inhibition is 91.2% (active). The same measure for `CCCCCC1CC(COc2ccccc2)OC1=O` (configuration not stated): -10.6%. To `CC(=O)N1CCOc2ccc(S(=O)(=O)N3CCC(C(=O)Nc4ccccc4F)CC3)cc21` belongs -3.81%; to `CCN(CC)C(=O)CSc1ncnc2c1cnn2-c1ccccc1`, 66.2% (active). Take `Cc1noc(C)c1-c1ccc2ncnc(NCc3ccc4[nH]ccc4c3)c2c1`: the inhibition is 70.1% (active). For `COc1ccc(C2Nc3ccccc3C(=O)N2c2ccc(Cl)cc2)cc1Cn1cc([N+](=O)[O-])cn1` (configuration not stated), the inhibition is 115% (active). To `CC(=O)NS(=O)(=O)c1ccc(NC(=O)C2C3C=CC(C3)C2C(=O)O)cc1` (configuration not stated) belongs -8.78%. Consider `COc1cc(C(=O)N2CCN(C)CC2)cc(OC)c1OC`, for which the inhibition is -8.49%. To `NC(=O)C1CCN(C(=O)CC2C(=O)NCCN2Cc2cccc(Oc3ccccc3)c2)CC1` (configuration not stated) belongs -10.2%; to `Nc1c(Cl)cc(-c2csc(N3CCCC3c3nc4cc(Cl)c(Cl)cc4n3CCOCCO)n2)cc1Cl` (configuration not stated), -18%; to `Cc1ccc(NC(=O)NC(=O)CSc2nnc(-c3ccc(OC(F)F)cc3)n2N)c(C)c1`, 12.9%. To `CS(=O)(=O)C1=NN2C(=N)/C(=C\c3ccc(OCCOc4ccccc4)cc3)C(=O)N=C2S1` belongs 13.4%. The same measure for `CC1C/C(=N/NC(=O)c2cccs2)CC(C)(C)C1` (configuration not stated): 84.1% (active). On to `CC(C)[C@@H](NC(=O)OC(C)(C)C)C(=O)NCC1CCC(C(=O)N[C@@H](Cc2ccccc2)C(=O)O)CC1` (some centres not stated), for which the inhibition was 2.35%. The same measure for `O=C(NCCc1csc(-c2ccccc2)n1)c1ccccc1F`: 40.5%; for `CN(C)S(=O)(=O)c1ccc2oc(SCC(=O)Nc3ccccc3F)nc2c1`: 113% (active); for `Cc1cc(S(=O)(=O)Nc2ccc(C(=O)NCC(c3ccco3)N3CCCC3)cc2)ccc1F` (configuration not stated): -11.6%. The same measure for `CCn1ccnc1CNC(=O)CC1C(=O)NCCN1CCCc1ccccc1` (configuration not stated): 12.9%. The same measure for `O=C(CNC(=O)c1ccccc1)NCC(=O)OCC(=O)c1ccccc1` (Bz-Gly-Gly-OPac): -5.66%; for `O=C(c1ccc(Cl)cc1)n1cnc2ccccc21`: -4.02%; for `O=C(NC(=O)c1ccccc1)Nc1ccccc1O`: 105% (active).
